Measured values from PubChem BioAssay (NCI).
The panel holds about 83,000 compounds, 20% with a hit somewhere; the sample as a whole holds those more often.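 Cell lines were cultured in 96-well plates, exposed to a single compound concentration, and assessed for percent growth 48 hours later.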 Activity calls are given as the source filed them. How the source made its calls: active means growth percent below 10; inactive means the rest.

Legend:
Assay in all cases: NCI-60 one-dose screen, 48 h (100 = growth as untreated, 0 = no growth, -100 = all killed)
SK-MEL-2 melanoma = system: SK-MEL-2 melanoma
EKVX NSCLC = system: EKVX NSCLC
SN12C renal = system: SN12C renal
UO-31 renal = system: UO-31 renal
TK-10 renal = system: TK-10 renal
ACHN renal = system: ACHN renal
CAKI-1 renal = settings: 10 µM unless noted
A498 renal = system: A498 renal
HL-60(TB) leukemia = settings: 10 µM unless noted
CCRF-CEM leukemia = system: CCRF-CEM leukemia
MOLT-4 leukemia = system: MOLT-4 leukemia
SR leukemia = settings: 10 µM unless noted
RPMI-8226 leukemia = system: RPMI-8226 leukemia
OVCAR-8 ovarian = system: OVCAR-8 ovarian
OVCAR-5 ovarian = system: OVCAR-5 ovarian
OVCAR-4 ovarian = system: OVCAR-4 ovarian
SK-OV-3 ovarian = system: SK-OV-3 ovarian
IGROV1 ovarian = system: IGROV1 ovarian
OVCAR-3 ovarian = system: OVCAR-3 ovarian
HS 578T breast = system: HS 578T breast

Measured: growth

CNC(=O)Oc1ccc(Cl)cc1SSc1cc(Cl)ccc1OC(=O)NC
inactive: SK-MEL-2 melanoma; 10 µM unless noted 77.5% | EKVX NSCLC; 10 µM unless noted 109% | SN12C renal; 10 µM unless noted 70.9% | UO-31 renal; 10 µM unless noted 64.6% | TK-10 renal; 10 µM unless noted 123% | ACHN renal; 10 µM unless noted 87.2% | CAKI-1 renal 97.1% | A498 renal; 10 µM unless noted 98% | HL-60(TB) leukemia 61.3% | CCRF-CEM leukemia; 10 µM unless noted 50.7% | MOLT-4 leukemia; 10 µM unless noted 52.9% | SR leukemia 67.7% | RPMI-8226 leukemia; 10 µM unless noted 48.1% | OVCAR-8 ovarian; 10 µM unless noted 78.8% | OVCAR-5 ovarian; 10 µM unless noted 121% | OVCAR-4 ovarian; 10 µM unless noted 74.5% | SK-OV-3 ovarian; 10 µM unless noted 104% | IGROV1 ovarian; 10 µM unless noted 77.4% | OVCAR-3 ovarian; 10 µM unless noted 54.7% | HS 578T breast; 10 µM unless noted 85.6%

CC(=O)OCC1OC([S-])C(OC(C)=O)C(OC(C)=O)C1OC(C)=O.[Au+].c1ccc(CN2[CH-]N(Cc3ccccc3)C(c3ccccc3)=C2c2ccccc2)cc1
active: SK-MEL-2 melanoma; 4.75 µM -22.7% | SK-MEL-2 melanoma; 10 µM -30.8% | EKVX NSCLC; 4.75 µM 8.29% | EKVX NSCLC; 10 µM -13.6% | SN12C renal; 4.75 µM -15.1% | SN12C renal; 10 µM -49% | UO-31 renal; 4.75 µM 3.56% | UO-31 renal; 10 µM -70.5% | TK-10 renal; 4.75 µM 5.22% | TK-10 renal; 10 µM -41.6% | ACHN renal; 4.75 µM -18.5% | ACHN renal; 10 µM -39.3% | A498 renal; 4.75 µM -14.7% | HL-60(TB) leukemia -43.5% [4.75 µM] | CCRF-CEM leukemia; 4.75 µM -21% | MOLT-4 leukemia; 4.75 µM 3.9% | RPMI-8226 leukemia; 4.75 µM -20.5% | RPMI-8226 leukemia; 10 µM -4.74% | OVCAR-8 ovarian; 4.75 µM 3.93% | SK-OV-3 ovarian; 4.75 µM -13.2% | IGROV1 ovarian; 4.75 µM -33.7% | IGROV1 ovarian; 10 µM -67.2% | OVCAR-3 ovarian; 4.75 µM -44.3% | OVCAR-3 ovarian; 10 µM -95.7%
inactive: A498 renal; 10 µM 50.4% | CCRF-CEM leukemia; 10 µM 17.4% | MOLT-4 leukemia; 10 µM 13.5% | OVCAR-8 ovarian; 10 µM 22.3% | OVCAR-5 ovarian; 4.75 µM 24.2% | OVCAR-5 ovarian; 10 µM 72.2% | OVCAR-4 ovarian; 4.75 µM 12.6% | OVCAR-4 ovarian; 10 µM 34.2% | SK-OV-3 ovarian; 10 µM 70.4% | HS 578T breast; 4.75 µM 10% | HS 578T breast; 10 µM 28.5%

CC[C@H](C)[C@H](NC(=O)[C@H]1CCCCN1C)C(=O)N(C)[C@H](C(=O)NC12CC(C(=O)N[C@@H](Cc3ccccc3)C[C@H](C)C(=O)OC)(C1)C2)C(C)C
inactive: SK-MEL-2 melanoma; 10 µM unless noted 89.3% | EKVX NSCLC; 10 µM unless noted 102% | SN12C renal; 10 µM unless noted 99% | UO-31 renal; 10 µM unless noted 95.1% | TK-10 renal; 10 µM unless noted 98.4% | ACHN renal; 10 µM unless noted 106% | CAKI-1 renal 95.9% | A498 renal; 10 µM unless noted 112% | HL-60(TB) leukemia 114% | CCRF-CEM leukemia; 10 µM unless noted 103% | MOLT-4 leukemia; 10 µM unless noted 104% | SR leukemia 114% | RPMI-8226 leukemia; 10 µM unless noted 108% | OVCAR-8 ovarian; 10 µM unless noted 96.8% | OVCAR-5 ovarian; 10 µM unless noted 98.4% | OVCAR-4 ovarian; 10 µM unless noted 90.8% | SK-OV-3 ovarian; 10 µM unless noted 104% | IGROV1 ovarian; 10 µM unless noted 105% | OVCAR-3 ovarian; 10 µM unless noted 101% | HS 578T breast; 10 µM unless noted 118%

CC1(C)N(Nc2ccccc2)C(=O)C2CCCN21 (stereo not drawn)
inactive: SK-MEL-2 melanoma; 10 µM unless noted 84% | EKVX NSCLC; 10 µM unless noted 74.4% | SN12C renal; 10 µM unless noted 91.5% | UO-31 renal; 10 µM unless noted 32.2% | TK-10 renal; 10 µM unless noted 59.6% | ACHN renal; 10 µM unless noted 21% | A498 renal; 10 µM unless noted 96.5% | CCRF-CEM leukemia; 10 µM unless noted 18.5% | MOLT-4 leukemia; 10 µM unless noted 15.1% | SR leukemia 14.2% | RPMI-8226 leukemia; 10 µM unless noted 13.7% | OVCAR-8 ovarian; 10 µM unless noted 87% | OVCAR-5 ovarian; 10 µM unless noted 75.1% | OVCAR-4 ovarian; 10 µM unless noted 70.8% | SK-OV-3 ovarian; 10 µM unless noted 85.1% | IGROV1 ovarian; 10 µM unless noted 72.7%
active: CAKI-1 renal 6.09% | HL-60(TB) leukemia -31.4% | OVCAR-3 ovarian; 10 µM unless noted 0.57%

CCC1(CCSC#N)C(=O)NC(=O)NC1=O
inactive: SK-MEL-2 melanoma; 10 µM unless noted 109% | EKVX NSCLC; 10 µM unless noted 93.2% | SN12C renal; 10 µM unless noted 104% | UO-31 renal; 10 µM unless noted 87% | TK-10 renal; 10 µM unless noted 86.5% | ACHN renal; 10 µM unless noted 106% | CAKI-1 renal 98.7% | A498 renal; 10 µM unless noted 90.9% | HL-60(TB) leukemia 98.3% | CCRF-CEM leukemia; 10 µM unless noted 103% | MOLT-4 leukemia; 10 µM unless noted 85.1% | SR leukemia 88.8% | RPMI-8226 leukemia; 10 µM unless noted 106% | OVCAR-8 ovarian; 10 µM unless noted 102% | OVCAR-5 ovarian; 10 µM unless noted 109% | OVCAR-4 ovarian; 10 µM unless noted 91.4% | SK-OV-3 ovarian; 10 µM unless noted 98.4% | IGROV1 ovarian; 10 µM unless noted 104% | OVCAR-3 ovarian; 10 µM unless noted 105% | HS 578T breast; 10 µM unless noted 106%

CCOC(=O)c1cncn1C(C)c1ccccc1 (stereo not drawn)
inactive: SK-MEL-2 melanoma; 10 µM unless noted 105% | EKVX NSCLC; 10 µM unless noted 98.2% | SN12C renal; 10 µM unless noted 102% | UO-31 renal; 10 µM unless noted 81% | TK-10 renal; 10 µM unless noted 95.2% | ACHN renal; 10 µM unless noted 102% | CAKI-1 renal 94.6% | A498 renal; 10 µM unless noted 134% | HL-60(TB) leukemia 104% | CCRF-CEM leukemia; 10 µM unless noted 94.7% | MOLT-4 leukemia; 10 µM unless noted 94.5% | RPMI-8226 leukemia; 10 µM unless noted 105% | OVCAR-8 ovarian; 10 µM unless noted 102% | OVCAR-5 ovarian; 10 µM unless noted 105% | OVCAR-4 ovarian; 10 µM unless noted 109% | SK-OV-3 ovarian; 10 µM unless noted 103% | IGROV1 ovarian; 10 µM unless noted 107% | OVCAR-3 ovarian; 10 µM unless noted 109% | HS 578T breast; 10 µM unless noted 97.2%
